Assay outcomes (PubChem BioAssay)
The list is not random: actives were taken first. Their share in the collection is about 1.5%.
Dyrk1A ADPGlo – rat Dyrk1A kinase inhibitors, primary screen, biochemical, single point, plate reader; inhibition, % at 12.5 µM; 310,000 compounds, 0.43% hits; AID 504441, 2011; ADP-Glo luminescence, NFATc1 peptide; in the data active means inhibition above about 50%;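 further: plate controls were vehicle with enzyme for no effect and no enzyme for full effect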
STK33 inh – inhibitors of purified STK33 kinase, primary screen, biochemical, ADP-Glo luminescence, homogeneous, cell-free; Serine/threonine-protein kinase 33 (Homo sapiens), Q9BYT3; 320,000 compounds, 0.073% hits; inhibition, % at 10 µM; MBP phosphorylation;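 active means inhibition at or above 25%, using the most active replicate where run in duplicate; inactive means inhibition below 25%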
Target sequence (Q9BYT3 whole entry, looked up): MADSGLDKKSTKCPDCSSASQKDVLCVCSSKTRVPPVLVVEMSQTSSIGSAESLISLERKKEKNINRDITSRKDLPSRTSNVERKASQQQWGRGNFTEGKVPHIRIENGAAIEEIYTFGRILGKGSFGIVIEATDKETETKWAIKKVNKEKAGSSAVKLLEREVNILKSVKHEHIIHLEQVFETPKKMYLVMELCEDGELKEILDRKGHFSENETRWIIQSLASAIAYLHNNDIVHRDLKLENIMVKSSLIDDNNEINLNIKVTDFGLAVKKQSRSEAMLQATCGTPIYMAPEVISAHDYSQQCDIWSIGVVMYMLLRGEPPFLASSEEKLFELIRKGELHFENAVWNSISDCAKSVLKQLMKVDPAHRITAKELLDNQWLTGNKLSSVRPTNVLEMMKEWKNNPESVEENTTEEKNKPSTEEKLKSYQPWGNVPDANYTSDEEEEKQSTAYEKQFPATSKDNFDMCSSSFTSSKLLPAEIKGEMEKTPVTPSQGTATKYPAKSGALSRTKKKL
PP5 inh – PP5 phosphatase inhibitors, primary screen, biochemical, fluorescence. Serine/threonine-protein phosphatase 5 (Homo sapiens), P53041. purified PP5c, OMFP substrate fluorescence. inhibition, % at 6.7 µM. 320,000 compounds, 0.18% hits;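 active means inhibition above the campaign's mean inhibition across all tested compounds plus 3 SD, cut at about 9.5% in these data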;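 further: 0% = DMSO only and 100% = 100 µM cantharidin control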
PP1 counter – PP1-alpha phosphatase inhibitors, primary screen, counter-screen for PP5 inhibitor project, biochemical, fluorescence, OMFP substrate, single point. Serine/threonine-protein phosphatase PP1-alpha catalytic subunit (Homo sapiens), P62136. purified PP1alpha. inhibition, % at 6.7 µM. 320,000 compounds, 0.9% hits;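 active means inhibition above the mean inhibition of all tested compounds plus 3 SD, computed separately for each screening campaign, cut at about 15% in these data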
HIF activator – HIF pathway transcriptional activators, primary screen, cell-based, U2OS HRE-luciferase, luminescence. U2OS HRE-luciferase reporter; normalized: DMSO 0%, desferrioxamine 100%. activation, % at 7.5 µM (by protocol). 300,000 compounds, 0.32% hits. AID 1910, 2009;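 active means mean activation of at least 10% of the iron chelator positive control signal, with at least half of replicates also reaching 10%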
PP1 confirm – PP1 phosphatase inhibitors, confirmation, biochemical, fluorescence, OMFP substrate, triplicate; shares compounds with PP1 counter; purified PP1alpha; inhibition, % at 6.7 µM; 1,900 compounds, 52% hits;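 active means mean PP1 inhibition above a set limit taken from the earlier primary screen, cut at about 15% in these data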
PP5 inh counter – PP5 phosphatase inhibition by PP1 hits, confirmation, counter-screen for PP1 inhibitor project, biochemical, fluorescence, triplicate; shares compounds with PP1 counter; purified PP5c, OMFP fluorescence; inhibition, % at 6.7 µM; 1,900 compounds, 4% hits; AID 2360, 2010;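 active means mean PP5 inhibition over triplicate wells above about 9.5% taken from the earlier PP1 screen, limit read from the data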
Active calls of the source: *; nt = no result given.

SMILES	Dyrk1A ADPGlo	STK33 inh	PP5 inh	PP1 counter	HIF activator	PP1 confirm	PP5 inh counter
O=C(C1=C(O)C(=O)N(c2nc3ccc(Cl)cc3s2)C1c1ccco1)c1ccco1 (stereo not drawn)	nt	1	0	19*	nt	25*	-2
CCCCCC(=O)Cc1cc(O)cc2c1C(=O)Oc1cc(O)c(C(=O)O)c(CCCCC)c1O2	nt	3	7	29*	0	38*	3
Clc1ccccc1OCc1nn2c(-c3ccncc3)nnc2s1	7	4	3	3	0	nt	nt
COc1cc2nc(SCc3ccc(F)cc3)n(Cc3cccs3)c(=N)c2cc1OC	-6	0	5	1	-1	nt	nt
CC1CCN(C(=O)Cn2nc(C(F)(F)F)c3c2CCCC3)CC1	-5	1	-2	34*	-1	-4	-4
Cc1ccc(NC(=O)c2nnn(CC(=O)Nc3ccc4c(c3)OCO4)c2N)cc1C	0	-1	1	9	0	nt	nt
CCCC(=O)NC(c1ccc(C(C)C)cc1)c1ccc2cccnc2c1O (stereo not drawn)	0	-1	-2	26*	119*	23*	-1
Cc1cccc(-c2nnc(NC(=O)c3ccc(N4C(=O)CCC4=O)cc3)s2)c1	0	0	5	19*	0	12	0
COc1cccc(/C=N/Nc2cc(N3CCOCC3)ncn2)c1O	-3	-1	4	25*	0	20*	-5
O=C(O)c1ccccc1-c1ccccc1C(=O)Nc1ccc(F)cc1	2	0	1	2	-1	nt	nt
CC(C)NC(=O)NC(=O)CSc1nnc(COc2ccccc2F)n1C(C)C1CC2CCC1C2 (stereo not drawn)	1	nt	10*	21*	-1	5	3
CC(C)C(C(=O)O)N1C(=O)/C(=C/C=C/c2ccco2)SC1=S (stereo not drawn)	0	11	1	20*	2	14	-3
COc1cccc(N=Nc2ccc(O)c3ncccc23)c1	1	-1	4	27*	7	23*	-1
Cc1ccc(C)c(CN2CCN(c3ncccn3)CC2)c1	10	0	1	4	0	nt	nt
NC(=O)CC(NC(=O)Cc1cccc2ccccc12)c1ccc(NC2CCCCCC2)c([N+](=O)[O-])c1 (stereo not drawn)	6	0	2	24*	-1	24*	-4
C[C@H](CO)N1C[C@H](C)[C@@H](CN(C)Cc2ccc(C(=O)O)cc2)Oc2c(NS(=O)(=O)c3ccc(F)cc3)cccc2C1=O	1	2	nt	nt	nt	nt	nt
N#C/C(=C\C=C\c1ccccc1)c1nc(-c2ccc(Cl)cc2)cs1	-1	-1	-1	3	0	nt	nt
CCC(C)Sc1cccc(-c2nc3ccccn3c2NCc2ccccc2)c1 (stereo not drawn)	-2	-1	nt	nt	nt	nt	nt
CNc1cc(CSC)nc(SCc2ccc(Cl)cc2Cl)n1	-3	-1	4	8	-1	nt	nt
Cc1ccc(C2=NN(C(=O)CCC(=O)O)C(c3cn(-c4ccccc4)nc3-c3ccc(C)cc3)C2)cc1 (stereo not drawn)	0	-1	8	20*	0	23*	2
CCCCOc1ccc(C2C(C(=O)c3ccc(C)o3)=C(O)C(=O)N2CC2CCCO2)cc1 (stereo not drawn)	3	-1	0	20*	0	27*	-2
Cc1ccc(NC(=O)CN(C)C(=O)c2ccccc2Sc2ccccc2C#N)cc1	9	-1	3	-9	0	nt	nt
CC1Sc2ccc(S(=O)(=O)CCC(=O)N3CCN(c4ccccc4F)CC3)cc2NC1=O (stereo not drawn)	-1	0	0	0	0	nt	nt
